In the supplement of paper PMC10849652:
Of roughly 7,900 targets only a part is listed; those with a hit were picked by preference. About 0.6% of all pairs of compound and target were hits. Values without a mark were called inactive.

Assays:
Assay in all cases: log2 fold change, soluble protein after heating vs DMSO (PISA); higher = thermal stabilisation; K562 cells, 10 uM, 30 min; active = over 0.2 and 3.5 SD of the protein, either way, in both replicates (recomputed)
[1] = compound: CC1=C(C=C(C=C1)NC(=O)C2=CC(=CC=C2)C(C)(C)C#N)NC3=CC4=C(C=C3)N=CN(C4=O)C
Procedure, shortened: (§1)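 K562 cells at 2×10^6 cells/mL were treated with 10 μM compound for 30 min. Aliquots were heated for 3 min across 48°C-58°C, pooled, and extracted in PBS with 0.5% NP-40 at 4°C; soluble protein was the supernatant after 21,000xg for 90 min. Soluble protein was quantified by TMTpro 16plex LC-MS/MS with channel sums equalised, and reported as log2 fold change in thermal stability against DMSO controls, with values from duplicates.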

[2] = compound: CC1=C(C=C(C=C1)NC(=O)C2=CC(=CC=C2)N(C)C)NC(=O)C3=CC=C(C=C3)O
Procedure, shortened: as §1

[3] = compound: CC1=CC=C(C=C1)SC2=C3C=C(SC3=CN=C2)C(=O)N
Procedure, shortened: as §1

[4] = compound: CC1=NC(=CC=C1)C2=C(N=C(N2)C(C)(C)C)C3=CC4=NC=CN=C4C=C3
Procedure, shortened: as §1

Nexturastat A = compound: CCCCN(Cc1ccc(C(=O)NO)cc1)C(=O)Nc1ccccc1 [Nexturastat A]
Procedure, shortened: as §1

vemurafenib = compound: CCCS(=O)(=O)Nc1ccc(F)c(C(=O)c2c[nH]c3ncc(-c4ccc(Cl)cc4)cc23)c1F [vemurafenib]
Procedure, shortened: as §1

[5] = compound: CCCS(=O)(=O)Nc1ccc(F)c(C(=O)c2c[nH]c3ncc(Cl)cc23)c1F
Procedure, shortened: as §1

[6] = compound: CCCc1cc(C)[nH]c(=O)c1CNC(=O)c1cc(-c2ccnc(N3CCN(C)CC3)c2)cc2c1cnn2C(C)C
Procedure, shortened: as §1

givinostat = compound: CCN(CC)Cc1ccc2cc(COC(=O)Nc3ccc(C(=O)NO)cc3)ccc2c1 [givinostat]
Procedure, shortened: as §1

barasertib = compound: CCN(CCCOc1ccc2c(Nc3cc(CC(=O)Nc4cccc(F)c4)[nH]n3)ncnc2c1)CCOP(=O)(O)O [barasertib]
Procedure, shortened: as §1

[7] = compound: CC[C@@H]1C(=O)N(C)c2cnc(Nc3ccc(C(=O)NC4CCN(C)CC4)cc3OC)nc2N1C1CCCC1
Procedure, shortened: as §1

volasertib = compound: CC[C@@H]1C(=O)N(C)c2cnc(Nc3ccc(C(=O)N[C@H]4CC[C@H](N5CCN(CC6CC6)CC5)CC4)cc3OC)nc2N1C(C)C [volasertib]
Procedure, shortened: as §1

[8] = compound: CC[C@H](C)N1C=C(C2=C(C=C(C=C21)C3=CN=C(C=C3)N4CCNCC4)C(=O)NCC5=C(C=C(NC5=O)C)C)C
Procedure, shortened: as §1

epoxomicin = compound: CC[C@H](C)[C@@H](C(=O)N[C@@H]([C@@H](C)O)C(=O)N[C@@H](CC(C)C)C(=O)[C@]1(CO1)C)NC(=O)[C@H]([C@@H](C)CC)N(C)C(=O)C [epoxomicin]
Procedure, shortened: as §1

[9] = compound: CCn1c(C(=O)N(C2CC2)C2CC2)cc2c3c(ncn3C)c(Nc3cc(C)n(C)n3)nc21
Procedure, shortened: as §1

[10] = compound: CCn1cc(-c2ccnc3[nH]c(-c4cccc(CN(C)C)c4)cc23)c(-c2ccc(NC(=O)N(C)C)cc2)n1
Procedure, shortened: as §1

[11] = compound: CN(C)CC(=O)Nc1ccc2[nH]c(=O)c3ccccc3c2c1
Procedure, shortened: as §1

rosiglitazone = compound: CN(CCOC1=CC=C(C=C1)C[C@H]2C(=O)NC(=O)S2)C3=CC=CC=N3 (racemic) [rosiglitazone]
Procedure, shortened: as §1

[12] = compound: CN1C2=C(C3=C1C(=O)N(N=C3)CC4=CC(=CC=C4)N)SC(=C2)S(=O)C
Procedure, shortened: as §1

[13] = compound: CN1CCC(CNc2ccc3ncc(-c4cccc(OC(F)(F)F)c4)n3n2)CC1
Procedure, shortened: as §1

Sequence of UniProt Q8N122 (Q8N122 whole entry, looked up): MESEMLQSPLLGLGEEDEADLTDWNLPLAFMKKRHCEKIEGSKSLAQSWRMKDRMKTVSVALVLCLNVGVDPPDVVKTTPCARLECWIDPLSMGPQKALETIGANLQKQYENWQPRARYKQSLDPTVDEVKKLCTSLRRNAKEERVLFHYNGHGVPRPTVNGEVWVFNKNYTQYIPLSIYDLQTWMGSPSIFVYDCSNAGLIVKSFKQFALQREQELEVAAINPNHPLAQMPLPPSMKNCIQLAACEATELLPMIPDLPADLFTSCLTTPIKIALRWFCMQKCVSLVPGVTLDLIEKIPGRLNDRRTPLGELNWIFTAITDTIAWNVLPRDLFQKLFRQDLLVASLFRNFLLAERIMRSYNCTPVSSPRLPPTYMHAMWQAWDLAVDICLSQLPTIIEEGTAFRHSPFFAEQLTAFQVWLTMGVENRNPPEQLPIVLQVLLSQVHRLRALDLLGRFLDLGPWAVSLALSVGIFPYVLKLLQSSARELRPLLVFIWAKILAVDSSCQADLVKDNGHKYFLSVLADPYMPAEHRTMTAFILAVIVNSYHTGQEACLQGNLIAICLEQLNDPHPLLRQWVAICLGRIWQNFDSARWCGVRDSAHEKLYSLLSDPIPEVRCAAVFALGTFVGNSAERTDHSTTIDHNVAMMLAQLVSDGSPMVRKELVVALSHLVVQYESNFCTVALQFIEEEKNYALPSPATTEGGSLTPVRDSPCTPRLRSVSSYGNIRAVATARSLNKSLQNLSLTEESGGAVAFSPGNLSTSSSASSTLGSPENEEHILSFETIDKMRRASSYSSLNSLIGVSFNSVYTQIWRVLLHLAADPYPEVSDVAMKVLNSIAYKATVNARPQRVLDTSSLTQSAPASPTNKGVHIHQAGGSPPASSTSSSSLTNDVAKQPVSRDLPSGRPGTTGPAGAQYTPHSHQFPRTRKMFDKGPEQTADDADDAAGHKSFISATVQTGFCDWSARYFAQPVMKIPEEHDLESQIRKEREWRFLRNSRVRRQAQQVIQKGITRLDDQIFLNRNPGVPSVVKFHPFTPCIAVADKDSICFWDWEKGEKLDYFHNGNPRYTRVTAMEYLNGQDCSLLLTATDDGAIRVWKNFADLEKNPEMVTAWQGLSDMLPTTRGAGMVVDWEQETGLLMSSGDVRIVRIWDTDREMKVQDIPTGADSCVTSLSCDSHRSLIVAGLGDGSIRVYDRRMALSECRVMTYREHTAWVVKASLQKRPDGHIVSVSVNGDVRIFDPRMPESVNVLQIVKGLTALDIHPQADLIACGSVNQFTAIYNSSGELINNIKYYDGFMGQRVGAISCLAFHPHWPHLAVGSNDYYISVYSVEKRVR
Sequence of UniProt Q15287 (Q15287 whole entry, looked up): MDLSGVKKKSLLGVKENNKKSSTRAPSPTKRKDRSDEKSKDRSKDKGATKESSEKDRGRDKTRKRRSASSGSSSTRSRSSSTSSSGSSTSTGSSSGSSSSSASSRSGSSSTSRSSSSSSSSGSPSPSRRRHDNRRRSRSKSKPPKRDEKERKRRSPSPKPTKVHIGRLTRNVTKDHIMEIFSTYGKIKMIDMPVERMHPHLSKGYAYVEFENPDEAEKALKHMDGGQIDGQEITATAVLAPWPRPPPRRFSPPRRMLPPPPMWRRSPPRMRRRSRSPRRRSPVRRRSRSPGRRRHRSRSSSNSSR
Sequence of UniProt Q9BQY4 (Q9BQY4 whole entry, looked up): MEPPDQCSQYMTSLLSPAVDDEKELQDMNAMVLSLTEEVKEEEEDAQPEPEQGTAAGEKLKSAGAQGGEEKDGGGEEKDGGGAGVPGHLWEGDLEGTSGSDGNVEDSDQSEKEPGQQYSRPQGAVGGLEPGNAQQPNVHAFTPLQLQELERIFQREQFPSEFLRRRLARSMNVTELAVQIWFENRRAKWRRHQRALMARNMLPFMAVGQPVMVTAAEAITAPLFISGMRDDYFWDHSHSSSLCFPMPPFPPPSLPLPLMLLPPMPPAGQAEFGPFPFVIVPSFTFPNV
Sequence of UniProt Q9NW64 (Q9NW64 whole entry, looked up): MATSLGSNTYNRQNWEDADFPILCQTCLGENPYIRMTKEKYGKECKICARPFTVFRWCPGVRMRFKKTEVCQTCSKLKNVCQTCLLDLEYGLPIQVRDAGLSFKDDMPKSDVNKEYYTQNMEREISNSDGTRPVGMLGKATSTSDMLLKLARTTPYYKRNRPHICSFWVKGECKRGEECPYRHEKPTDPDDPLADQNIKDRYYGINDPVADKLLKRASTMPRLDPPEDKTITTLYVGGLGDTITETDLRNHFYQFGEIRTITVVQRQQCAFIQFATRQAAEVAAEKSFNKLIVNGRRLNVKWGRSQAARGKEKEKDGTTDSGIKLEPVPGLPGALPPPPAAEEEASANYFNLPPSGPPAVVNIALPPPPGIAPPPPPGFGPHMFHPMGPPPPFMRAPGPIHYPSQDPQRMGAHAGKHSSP
Sequence of UniProt P51148 (P51148 whole entry, looked up): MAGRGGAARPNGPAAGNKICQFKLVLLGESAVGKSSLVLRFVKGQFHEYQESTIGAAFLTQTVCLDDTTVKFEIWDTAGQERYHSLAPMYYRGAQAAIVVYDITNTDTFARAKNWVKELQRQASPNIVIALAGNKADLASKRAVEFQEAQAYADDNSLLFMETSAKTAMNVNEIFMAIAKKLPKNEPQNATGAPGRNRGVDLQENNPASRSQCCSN
Sequence of UniProt Q9GZR1 (Q9GZR1 whole entry, looked up): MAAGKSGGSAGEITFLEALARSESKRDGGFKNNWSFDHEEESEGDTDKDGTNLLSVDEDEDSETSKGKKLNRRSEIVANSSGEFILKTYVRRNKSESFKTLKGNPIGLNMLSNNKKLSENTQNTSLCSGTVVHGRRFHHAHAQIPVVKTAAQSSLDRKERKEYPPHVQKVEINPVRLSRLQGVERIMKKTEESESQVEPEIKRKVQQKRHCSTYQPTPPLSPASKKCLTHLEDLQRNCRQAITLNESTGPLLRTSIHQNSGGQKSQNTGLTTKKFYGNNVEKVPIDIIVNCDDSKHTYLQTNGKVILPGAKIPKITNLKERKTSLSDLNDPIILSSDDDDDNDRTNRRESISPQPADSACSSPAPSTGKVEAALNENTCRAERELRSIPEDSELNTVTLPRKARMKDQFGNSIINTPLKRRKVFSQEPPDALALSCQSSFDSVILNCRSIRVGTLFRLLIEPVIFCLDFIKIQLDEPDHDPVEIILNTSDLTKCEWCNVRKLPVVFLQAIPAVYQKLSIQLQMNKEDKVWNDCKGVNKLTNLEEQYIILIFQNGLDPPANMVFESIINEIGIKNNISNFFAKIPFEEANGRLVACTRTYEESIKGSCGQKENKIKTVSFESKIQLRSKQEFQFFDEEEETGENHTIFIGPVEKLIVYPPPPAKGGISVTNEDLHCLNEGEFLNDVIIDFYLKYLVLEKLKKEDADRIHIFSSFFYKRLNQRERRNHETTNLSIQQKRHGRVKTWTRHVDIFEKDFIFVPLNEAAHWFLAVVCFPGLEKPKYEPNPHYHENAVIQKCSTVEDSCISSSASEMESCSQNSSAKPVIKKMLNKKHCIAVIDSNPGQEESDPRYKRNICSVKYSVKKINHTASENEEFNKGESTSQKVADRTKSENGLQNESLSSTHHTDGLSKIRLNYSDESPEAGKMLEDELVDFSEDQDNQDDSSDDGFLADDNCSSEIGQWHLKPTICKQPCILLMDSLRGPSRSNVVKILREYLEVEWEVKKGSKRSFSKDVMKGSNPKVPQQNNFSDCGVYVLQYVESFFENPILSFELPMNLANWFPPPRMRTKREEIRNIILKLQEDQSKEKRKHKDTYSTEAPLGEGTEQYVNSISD
Sequence of UniProt Q8NBX0 (Q8NBX0 whole entry, looked up): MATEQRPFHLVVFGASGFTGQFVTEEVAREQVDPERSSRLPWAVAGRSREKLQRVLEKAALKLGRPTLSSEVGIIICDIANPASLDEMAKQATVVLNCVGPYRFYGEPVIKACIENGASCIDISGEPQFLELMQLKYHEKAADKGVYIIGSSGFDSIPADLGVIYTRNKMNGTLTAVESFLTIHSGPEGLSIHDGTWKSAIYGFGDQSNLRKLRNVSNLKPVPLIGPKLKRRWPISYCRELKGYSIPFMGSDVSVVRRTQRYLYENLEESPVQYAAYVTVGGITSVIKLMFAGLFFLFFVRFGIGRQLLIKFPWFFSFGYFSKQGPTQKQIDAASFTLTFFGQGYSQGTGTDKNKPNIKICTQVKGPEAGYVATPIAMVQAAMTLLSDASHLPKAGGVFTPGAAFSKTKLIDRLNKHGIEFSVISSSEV
Sequence of UniProt Q8IXJ6 (Q8IXJ6 whole entry, looked up): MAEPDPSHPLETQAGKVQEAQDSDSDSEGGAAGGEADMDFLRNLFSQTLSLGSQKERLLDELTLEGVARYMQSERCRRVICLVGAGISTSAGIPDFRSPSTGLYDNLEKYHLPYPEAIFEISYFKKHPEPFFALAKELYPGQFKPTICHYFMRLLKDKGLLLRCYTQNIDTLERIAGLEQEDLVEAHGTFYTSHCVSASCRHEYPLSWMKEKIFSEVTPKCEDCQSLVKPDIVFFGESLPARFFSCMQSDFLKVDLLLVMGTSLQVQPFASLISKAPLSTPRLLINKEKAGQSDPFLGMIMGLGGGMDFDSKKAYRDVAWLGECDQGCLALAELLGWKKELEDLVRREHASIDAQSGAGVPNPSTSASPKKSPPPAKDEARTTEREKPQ
Sequence of UniProt Q9NQG5 (Q9NQG5 whole entry, looked up): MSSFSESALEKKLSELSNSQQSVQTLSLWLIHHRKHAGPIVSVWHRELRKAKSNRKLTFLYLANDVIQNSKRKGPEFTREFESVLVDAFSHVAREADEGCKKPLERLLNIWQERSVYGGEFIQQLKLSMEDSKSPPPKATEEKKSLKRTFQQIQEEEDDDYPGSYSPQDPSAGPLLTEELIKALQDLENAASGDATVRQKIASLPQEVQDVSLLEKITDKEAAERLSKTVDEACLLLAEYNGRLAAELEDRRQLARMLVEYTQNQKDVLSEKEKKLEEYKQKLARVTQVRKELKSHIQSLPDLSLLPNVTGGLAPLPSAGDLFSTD

Target | log2 fold change [1] | log2 fold change [2] | log2 fold change [3] | log2 fold change [4] | log2 fold change (Nexturastat A) | log2 fold change (vemurafenib) | log2 fold change [5] | log2 fold change [6] | log2 fold change (givinostat) | log2 fold change (barasertib) | log2 fold change [7] | log2 fold change (volasertib) | log2 fold change [8] | log2 fold change (epoxomicin) | log2 fold change [9] | log2 fold change [10] | log2 fold change [11] | log2 fold change (rosiglitazone) | log2 fold change [12] | log2 fold change [13]
SCCPDH (UniProt Q8NBX0) | 0.147 | -0.092 | 0.074 | 0.037 | -0.232 | -0.016 | -0.123 | 0.016 | 0.183 | 0.046 | 0.083 | 0.158 | -0.06 | -0.024 | 0.008 | -0.07 | 0.039 | 0.022 | -0.194 | 0.216
RBM22 (UniProt Q9NW64) | -0.049 | 0.031 | -0.056 | -0.014 | 0.052 | 0.003 | -0.004 | -0.038 | 0.018 | -0.006 | -0.027 | -0.3 (active) | 0.002 | -0.009 | -0.018 | 0.061 | -0.058 | 0.005 | 0.011 | -0.003
RPS21 (UniProt P63220) | -0.007 | 0.01 | -0.042 | -0.007 | -0.033 | -0.077 | -0.072 | -0.038 | -0.015 | -0.016 | 0.089 | 0.238 (active) | -0.04 | 0.028 | 0.028 | 0.055 | -0.045 | -0.019 | -0.004 | 0.073
RNPS1 (UniProt Q15287) | -0.043 | 0.015 | 0.017 | 0.031 | 0.245 | -0.001 | -0.033 | -0.024 | 0.071 | 0.015 | 0.062 | -0.155 | 0.049 | -0.126 | -0.043 | -0.008 | 0.031 | -0.08 | 0.016 | 0.006
SETMAR (UniProt Q53H47) | 0.128 | 0.061 | -0.023 | -0.049 | -0.041 | 0.018 | 0.021 | 0.01 | -0.036 | 0.051 | -0.071 | -0.045 | 0.058 | 0.045 | -0.047 | 0.015 | 0.012 | 0.005 | -0.045 | 0.108
SIRT2 (UniProt Q8IXJ6) | 0.014 | -0.051 | -0.016 | 0.027 | 0.004 | 0.012 | -0.022 | -0.002 | 0.004 | 0.015 | 0.077 | 0.624 (active) | 0.043 | -0.015 | -0.017 | -0.038 | 0.009 | 0.033 | -0.041 | -0.025
RPS4X (UniProt P62701) | 0.019 | 0 | -0.027 | -0.055 | 0.214 | -0.106 | -0.08 | 0.213 | 0.021 | -0.101 | 0.173 | 0.419 | 0.056 | -0.22 | 0.032 | 0.108 | -0.089 | -0.086 | 0.177 | 0.148
RPRD1B (UniProt Q9NQG5) | 0.007 | -0.021 | -0.029 | 0.101 | -0.054 | 0.05 | 0.07 | -0.057 | -0.064 | 0.007 | -0.057 | -0.245 (active) | 0.077 | 0.075 | 0.009 | -0.005 | 0 | 0.052 | -0.059 | -0.077
RPTOR (UniProt Q8N122) | 0.009 | 0.019 | 0.027 | 0.025 | -0.018 | 0.017 | 0.09 | 0.012 | -0.007 | -0.007 | -0.116 | -0.237 (active) | 0.064 | 0.034 | 0.001 | -0.08 | 0.03 | 0.034 | -0.037 | -0.197
RPS16 (UniProt P62249) | 0.028 | -0.016 | -0.087 | -0.035 | 0.11 | -0.073 | -0.103 | 0.337 | -0.046 | -0.053 | 0.125 | 0.388 | 0.044 | -0.118 | 0.026 | 0.124 | -0.085 | -0.072 | 0.112 | 0.1
RAB5C isoform 2 (UniProt P51148) | 0.069 | -0.02 | 0.02 | 0.01 | -0.029 | 0.015 | 0.008 | -0.017 | 0.006 | -0.031 | 0.004 | 0.045 | -0.024 | 0 | 0.029 | -0.002 | 0 | -0.011 | -0.032 | 0.018
RHOXF2 (UniProt Q9BQY4) | -0.03 | 0.034 | -0.037 | 0.021 | 0.083 | -0.015 | 0.012 | -0.024 | 0.05 | 0.033 | 0.014 | 0.061 | -0.046 | 0.024 | -0.079 | 0.086 | -0.028 | -0.013 | 0.074 | -0.073
SENP6 (UniProt Q9GZR1) | -0.048 | -0.006 | 0.037 | -0.007 | 0.247 | -0.028 | -0.01 | 0.077 | 0.057 | -0.026 | -0.086 | -0.07 | -0.044 | -0.039 | 0.029 | -0.022 | -0.017 | 0.004 | -0.014 | -0.038
RPS27A (UniProt P62979) | -0.023 | -0.011 | -0.179 | -0.075 | 0.368 | -0.126 | -0.224 | 0.152 | -0.109 | -0.119 | -0.061 | 0.36 | 0.05 | -0.078 | 0.021 | 0.033 | -0.153 | -0.145 | 0.155 | 0.194
RPS2 (UniProt P15880) | 0.006 | 0.009 | -0.075 | -0.036 | 0.192 | -0.116 | -0.099 | 0.084 | -0.011 | -0.095 | 0.168 | 0.348 | 0.021 | -0.191 | 0.045 | 0.119 | -0.108 | -0.092 | 0.195 | 0.086
RNASET2 (UniProt O00584) | 0.007 | 0.026 | 0.033 | 0.027 | -0.079 | -0.019 | 0.004 | 0.001 | -0.006 | -0.013 | -0.275 (active) | -0.196 | 0.023 | -0.027 | 0.039 | 0.045 | 0.036 | -0.006 | -0.036 | -0.413 (active)
